KB-3-1 tox: kills parental KB-3-1 adenocarcinoma cells | KB-3-1 viability, CellTiter-Glo ATP luminescence, 72 h | Potency, µM (titrated, usually from 46.1 µM), hits mostly cytotoxic | 400,000 compounds, 1.4% hits; note: % is set by controls: 0 for no effect and ±100 for the full control effect; nearly all actives have a fitted effect of over 60% in size
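Parental KB-3-1 viability, qHTS format: 72 h compound exposure, 37 °C; CellTiter-Glo; media-only wells and DMSO plates as controls; concentration-effect fits on corrected data.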
HT1080 IDH1KD tx: kills HT-1080 cells with IDH1 knockdown | HT-1080 IDH1 knockdown viability, ATP luminescence, 48 h | Potency, µM (top dose mostly 46.1 µM), for inactives: top-dose activity, negative = toxicity, most hits filed as cytotoxic | 360,000 compounds, 2% hits | AID 686971;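 note: 0% = DMSO wells and -100% = cell-free medium wells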
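Luminescent ATP read-out (CellTiter-Glo, 10 min at room temperature) after 48 h compound exposure at 37 °C gave viability of IDH1-knockdown HT-1080 cells. Activity was normalised to DMSO and cell-free wells, then fitted as concentration-response curves.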
KB-V1 MDR tox: KB-V1 MDR subline cytotoxicity; KB-V1 MDR cells viability, CellTiter-Glo, 72 h; Potency, µM (titrated, usually from 46.1 µM), actives largely listed as cytotoxic; 400,000 compounds, 3.4% hits; note: % is set by controls: 0 for no effect and ±100 for the full control effect; nearly all actives have a fitted effect of over 60% in size
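KB-V1, DMEM (no phenol red) + 10% FBS; cpd pin-transferred, titration series; 72 h, 37 degrees C; CellTiter-Glo, luminescence. Data normalized, curve-fit.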
HT1080-NT tox: kills 2HG-producing HT-1080-NT fibrosarcoma cells | HT-1080-NT fibrosarcoma viability, CellTiter-Glo ATP luminescence, 48 h | Potency, µM (series often up to 46.1 µM), for inactives: at the highest dose activity, negative = less viability, actives largely listed as cytotoxic | 360,000 compounds, 1.6% hits;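 note: NT is the 2HG producing partner of a matched IDH1 knockdown line; 0% = DMSO-treated cells and -100% = media-only wells without cells; nearly all actives have a fitted effect of over 55% in size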
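Read-out is CellTiter-Glo luminescence after 10 minutes at room temperature, following 48 hours' compound treatment of HT-1080-NT cells (750 cells/well, RPMI, 5% FBS, 37 degrees C).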
ATXN2 expr inh: ATXN2 expression inhibition | 360,000 compounds, 0.72% hits | AID 1745845 | Potency, µM (titrated, usually from 57 µM), inactives show at the top dose activity change, negative = inhibition, most hits filed as inhibitors | HEK-293 ATXN2-luciferase reporter, luminescence, 24 h; note: % is set by controls: 0 for no effect and ±100 for the full control effect; nearly all actives have a fitted effect of over 55% in size
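ATXN2-luciferase reporter cells (luciferase flanked by upstream and downstream ATXN2 gene portions) were treated 24 h at 37 °C with compounds at up to 57 uM. SteadyGlo luminescence gave expression; GF-AFC fluorescence gave viability.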
ATXN viability: reduces viability in counter-screen for ATXN expression inhibitors. S2 cells (HEK-293 line with an ATXN2-luciferase reporter) viability, CellTiter-Fluor protease fluorescence, 24 h. Potency, µM (titrated, usually from 56.7 µM), most hits filed as cytotoxic. 400,000 compounds, 0.49% hits. AID 651635; note: nearly all actives have a fitted effect of over 40% in size
* = called active by the depositor. Most compounds without a hit are left out; they make up all but 6.2% or so of the library. Calls come from the whole dose curve; as a rule, active = well fitted curve in the direction sought with a large enough effect; inconclusive = small, poorly fitted or top-dose-only effect, or another doubt; inactive = no such curve, though single readings can be large; an effect the other way counts as inactive or inconclusive. Potency is the fitted concentration of half-maximal effect.

For CC(OC(=O)c1cc(O)c2ccccc2c1O)C(=O)Nc1ccc(C(N)=O)cc1 (stereo not given) the results were KB-3-1 tox inactive, HT1080 IDH1KD tx inconclusive, KB-V1 MDR tox inactive, HT1080-NT tox 16µM*, ATXN2 expr inh -29% and ATXN viability inactive.
Cc1nc(N2CCN(Cc3ccccc3)CC2)nc2c1C(=O)CC(c1ccco1)C2 (stereo not given) was read as KB-3-1 tox inconclusive, HT1080 IDH1KD tx 7%, KB-V1 MDR tox 8.2µM*, HT1080-NT tox 2%, ATXN2 expr inh -15% and ATXN viability inactive.
Cc1ccc(CNc2ccc3nnc(-c4ccccc4)n3n2)cc1 was read as KB-3-1 tox inactive, HT1080 IDH1KD tx 11%, KB-V1 MDR tox inactive, HT1080-NT tox 18%, ATXN2 expr inh 6% and ATXN viability inactive.
For Clc1ccc2nc(SCc3nnc(-c4ccccc4)o3)[nH]c2c1 the results were KB-3-1 tox inactive, HT1080 IDH1KD tx 2%, KB-V1 MDR tox 16µM*, HT1080-NT tox -14%, ATXN2 expr inh -16% and ATXN viability inactive.
`O=C(O)CCSc1nc2ccccc2s1` gave KB-3-1 tox inactive, HT1080 IDH1KD tx -2%, KB-V1 MDR tox inactive, HT1080-NT tox 1%, ATXN2 expr inh 10µM* and ATXN viability inactive.
`Cc1ccc(S(=O)(=O)NCCc2csc3nc(-c4ccccc4C)nn23)cc1` gave KB-3-1 tox inactive, KB-V1 MDR tox inactive, ATXN2 expr inh -17% and ATXN viability inactive.
For CCOC(=O)c1cnc2ccc(C)cc2c1Nc1ccc(N(CC)CC)cc1 the results were KB-3-1 tox inactive, KB-V1 MDR tox inactive and ATXN2 expr inh 0%.
For COC(=O)c1cccc(C(=O)NCc2nc(-c3ccccc3NC(C)=O)oc2C)c1 the results were ATXN viability inactive.
Screening COc1ccc(CNC(=O)CCn2nc(C)c3c(C)n(-c4ccccc4)nc3c2=O)cc1OC returned KB-3-1 tox inactive, KB-V1 MDR tox inconclusive, ATXN2 expr inh -10% and ATXN viability inactive.
CN(C)c1ccc(/C=C/c2cc(/C=C/c3ccc(N(C)C)cc3)c3ccccc3n2)cc1 was read as KB-3-1 tox inactive and KB-V1 MDR tox inactive.
`O=C(c1cc(COc2ccc(F)cc2Cl)on1)N1CCC(c2ccncc2)CC1` gave KB-3-1 tox inactive, HT1080 IDH1KD tx inconclusive, KB-V1 MDR tox 4.1µM*, HT1080-NT tox -18%, ATXN2 expr inh -6% and ATXN viability inactive.
For O=C(COc1ccc(Br)cc1Br)Nc1ccc(S(=O)(=O)Nc2ncccn2)cc1 the results were KB-3-1 tox inactive, KB-V1 MDR tox inconclusive, ATXN2 expr inh 4% and ATXN viability inactive.
For N#CC1=C(N)Oc2cc(O)ccc2C1c1cccs1 (stereo not given) the results were KB-3-1 tox inactive, HT1080 IDH1KD tx -20%, KB-V1 MDR tox inactive, HT1080-NT tox -17%, ATXN2 expr inh 5% and ATXN viability inactive.
Screening CC(=O)Nc1nc2c(s1)CCc1ccccc1-2 returned KB-3-1 tox inactive, HT1080 IDH1KD tx 3%, KB-V1 MDR tox inconclusive, HT1080-NT tox 8% and ATXN viability inconclusive.
Screening CCOC(=O)Nc1nc(-c2ccccc2)c(C(=O)c2ccc(Cl)cc2)s1 returned KB-3-1 tox 1.2µM*, HT1080 IDH1KD tx 0.52µM*, KB-V1 MDR tox 1.3µM*, HT1080-NT tox inconclusive, ATXN2 expr inh -12% and ATXN viability inconclusive.
Screening COC(=O)c1cnc(Oc2c(Cl)cc(N)cc2Cl)cc1C(F)(F)F returned KB-3-1 tox inactive, HT1080 IDH1KD tx 16µM*, KB-V1 MDR tox inactive, HT1080-NT tox inconclusive, ATXN2 expr inh 5% and ATXN viability inactive.
Screening O=C1c2cccc3cccc(c23)C(=O)C1(O)O returned KB-3-1 tox inactive, HT1080 IDH1KD tx 18µM*, KB-V1 MDR tox inactive, HT1080-NT tox inconclusive and ATXN2 expr inh inconclusive.
`Cc1cc(NCCC(C)C)n2nc(C)c(-c3ccccc3)c2n1` gave KB-3-1 tox inactive, HT1080 IDH1KD tx inconclusive, KB-V1 MDR tox 21µM*, HT1080-NT tox inconclusive, ATXN2 expr inh 12% and ATXN viability inactive.
For Cc1ncc2c(c1CNC(=O)c1ccc3c(c1)OCO3)CCN(C(=O)/C=C/c1ccccc1Cl)C2 the results were ATXN viability inactive.
`NC(=O)CSc1nc2c(c(=O)n1-c1ccccc1)C1(CCCCC1)Cc1ccccc1-2` gave KB-3-1 tox inconclusive, HT1080 IDH1KD tx 13µM*, KB-V1 MDR tox inconclusive, HT1080-NT tox inconclusive, ATXN2 expr inh 0% and ATXN viability inconclusive.
Screening Cc1cc(I)ccc1Nc1nc(NCCN2CCOCC2)nc(N2CCOCC2)n1 returned KB-3-1 tox inconclusive and KB-V1 MDR tox inactive.
Screening NC(Cc1ccccc1)c1csc(NC(=O)c2cccc(OC(F)(F)F)c2)n1 (stereo not given) returned KB-3-1 tox inconclusive, HT1080 IDH1KD tx inconclusive, KB-V1 MDR tox inconclusive, HT1080-NT tox 15µM*, ATXN2 expr inh inconclusive and ATXN viability inconclusive.
Screening Cc1ccc(S(=O)(=O)N2CCCC(C(=O)NC3CCCC3)C2)cc1Cl (stereo not given) returned KB-3-1 tox inconclusive, HT1080 IDH1KD tx -3%, KB-V1 MDR tox 13µM*, HT1080-NT tox -9%, ATXN2 expr inh -15% and ATXN viability inactive.
Screening Nc1cc(=O)[nH]c(SCCSc2cc(Cl)ccc2Cl)n1 returned KB-3-1 tox 0.73µM*, HT1080 IDH1KD tx -24%, KB-V1 MDR tox 0.41µM*, HT1080-NT tox -18%, ATXN2 expr inh -6% and ATXN viability inactive.
Cc1cccc(N(C(=O)c2snc(C(N)=O)c2N)C(C(=O)NCc2ccccc2)c2ccncc2)c1 (stereo not given) was read as KB-3-1 tox 18µM*, HT1080 IDH1KD tx inconclusive, KB-V1 MDR tox inactive, HT1080-NT tox 18µM*, ATXN2 expr inh inconclusive and ATXN viability inconclusive.

Assay outcomes from PubChem.
